PubChem BioAssay (NCI)
About 83,000 compounds went through this panel and 20% of them were active in at least one assay; those are over-represented in the sample as a whole.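 96-well plates, one dose, 48 hours. Percent growth reported; active if below 10.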 Activity calls are given as the source filed them.

Tests used:
Test in all cases: NCI-60 one-dose screen, 48 h (100 = growth as untreated, 0 = no growth, -100 = all killed)
Details in all cases: 10 µM
[1] = system: RPMI-8226 leukemia
[2] = system: OVCAR-8 ovarian
[3] = system: OVCAR-5 ovarian
[4] = system: OVCAR-4 ovarian
[5] = system: SK-OV-3 ovarian
[6] = system: IGROV1 ovarian
[7] = system: OVCAR-3 ovarian
[8] = system: HS 578T breast
[9] = system: NCI/ADR-RES ovarian
[10] = system: T-47D breast

Measured: growth

COc1cccc(Cn2c(-c3nonc3N)nc3ccccc32)c1
active: [1] 4.9% | [5] 6.27% | [7] -54% | [8] 3.15%
inactive: [2] 21.4% | [3] 37.5% | [4] 32.2% | [6] 28.1% | [9] 14.4% | [10] 55.1%

COc1ccc(C2=NN(C(=O)c3ccc(S(C)(=O)=O)cc3)C(c3ccc(OC)c(OC)c3)C2)c(OC)c1 (configuration not stated)
inactive: [1] 110% | [2] 108% | [3] 107% | [4] 106% | [5] 84.2% | [6] 106% | [7] 99.9% | [8] 101% | [9] 107% | [10] 74.8%

N#CCCN1C/C(=C/c2ccccc2)C(=O)/C(=C/c2ccccc2)C1
active: [1] -14.4% | [2] 0.855% | [8] -9.54% | [9] 1.6%
inactive: [3] 84.4% | [4] 40.5% | [5] 67.8% | [6] 55.8% | [7] 16% | [10] 68%

COc1ccc2c(c1)N(CCO)C1=C(C(=O)OC1)C2c1cc(OC)c(OC)c(OC)c1 (configuration not stated)
active: [2] 7.94% | [6] 9.98% | [7] -53.2% | [8] -6.85% | [9] -14.7%
inactive: [1] 18.7% | [3] 39.8% | [4] 51% | [5] 20.6% | [10] 71.9%

N=c1nc(N)ncn1-c1ccccc1
inactive: [1] 97.7% | [2] 99.5% | [3] 95% | [4] 100% | [5] 96.3% | [6] 104% | [7] 116% | [8] 101% | [9] 102% | [10] 86.5%

COC(=O)C(C(C[N+](=O)[O-])c1ccccc1)=P(c1ccccc1)(c1ccccc1)c1ccccc1 (configuration not stated)
inactive: [2] 93.4% | [3] 96.5% | [4] 98.3% | [5] 95.7% | [6] 66% | [7] 89.5% | [8] 110% | [9] 103% | [10] 83.9%
active: [1] -28.2%

COC(=O)c1c(-c2ccccc2)csc1NC(=O)c1c(-c2ccccc2)noc1C
inactive: [1] 27.9% | [2] 25.6% | [3] 63% | [4] 79.9% | [5] 58.6% | [6] 20.6% | [7] 36.7% | [8] 65.9% | [9] 36.8% | [10] 71.8%

O=C(Nc1ccccc1)Nc1cccc(-n2cc(-c3ccncc3)c(-c3ccc(O)c(Cl)c3)n2)c1
active: [1] 9.53%
inactive: [2] 42.7% | [3] 91.1% | [4] 72.8% | [5] 58.6% | [6] 89.7% | [7] 73.8% | [8] 40% | [9] 83.2% | [10] 44.6%

CSc1nn(-c2ccccc2)c2ncnc(Oc3ccccc3)c12
inactive: [1] 84.5% | [2] 99% | [3] 96.2% | [4] 86.9% | [5] 104% | [6] 87.4% | [7] 91.2% | [8] 148% | [9] 96.6% | [10] 87.7%

Clc1ccc2c(NCCCNc3nccc(Nc4ccc(Br)cc4)n3)ccnc2c1
inactive: [3] 15.3% | [6] 24.2%
active: [1] -59.9% | [2] -65.2% | [4] -9.2% | [5] -44.1% | [7] -22.8% | [8] -56% | [9] 0.467% | [10] -56.2%

COc1ccc(-c2nn(-c3cccc(NC(=O)c4ccc5c(c4)OCCO5)c3)cc2-c2ccncc2)cc1Cl
active: [1] -11.4% | [7] 4.99% | [8] 1.38%
inactive: [2] 29.6% | [3] 42.7% | [4] 49% | [5] 25.9% | [6] 41.5% | [9] 10.2% | [10] 19.5%

COc1ccc(-c2nn(-c3cccc(NC(=O)c4cccc(C(F)(F)F)c4)c3)cc2-c2ccncc2)cc1Cl
active: [1] 6.49%
inactive: [2] 33% | [3] 55.8% | [4] 60.7% | [5] 37.8% | [6] 42.4% | [7] 11.9% | [8] 24.9% | [9] 15.2% | [10] 18.6%

CCCCCCc1cc(N=Nc2ccc(S(=O)(=O)Nc3cc(C)nc(C)n3)cc2)c(O)cc1O
inactive: [1] 95.5% | [2] 99.7% | [3] 113% | [4] 108% | [5] 101% | [6] 96.2% | [7] 109% | [8] 110% | [9] 99.9% | [10] 93.9%

O=C1/C(=C\c2ccc(F)cc2)CN(C(=O)c2ccc([N+](=O)[O-])cc2)C/C1=C\c1ccc(F)cc1
inactive: [2] 19.5% | [3] 77.1% | [4] 50.5% | [5] 50.8% | [6] 33.9% | [7] 10.3% | [9] 24.3% | [10] 64.5%
active: [1] -13.3% | [8] -9.57%

CCOC(=O)c1ccc(NC(=O)Nc2ncc(Cl)cc2Cl)cc1
inactive: [1] 94.5% | [2] 97.7% | [3] 101% | [4] 104% | [5] 100% | [6] 115% | [7] 150% | [8] 132% | [9] 101% | [10] 73.4%

COc1ccccc1/C=C/C(=O)c1ccccc1
inactive: [2] 61.8% | [3] 105% | [4] 70.2% | [5] 118% | [6] 28.8% | [7] 59.9% | [8] 73.9% | [9] 86.7% | [10] 94.8%
active: [1] -36.2%

CSc1nc(=O)n(Cc2ccc(F)cc2)c(=O)n1Cc1ccc(C)cc1
inactive: [1] 99.2% | [2] 97.6% | [3] 102% | [4] 98.4% | [5] 98.7% | [6] 107% | [7] 101% | [8] 109% | [9] 86.6% | [10] 87%

COc1ccc(/C(=C2/O[C@@H]([C@H]3COC(C)(C)O3)[C@H]3OC(C)(C)O[C@@H]23)c2cc(OC)c(OC)c(OC)c2)cc1O
active: [9] -10.5%
inactive: [1] 36.4% | [2] 96.1% | [3] 92.9% | [4] 106% | [5] 90.1% | [6] 92.6% | [7] 58.3% | [10] 115%

CCOC(=O)N1C/C(=C/c2ccc(OC)cc2)C(=O)/C(=C/c2ccc(OC)cc2)C1
active: [1] -14.8% | [8] -15.8%
inactive: [2] 19.6% | [3] 95% | [4] 58% | [5] 26.9% | [6] 17.2% | [9] 21.7% | [10] 43.7%

O=C(Nc1cccc(-n2cc(-c3ccncc3)c(-c3ccc(O)c(Cl)c3)n2)c1)c1cccc(C(F)(F)F)c1
inactive: [1] 13.4% | [2] 18.4% | [3] 89.4% | [4] 51.2% | [5] 71.2% | [6] 51.6% | [8] 41.2% | [9] 35.1% | [10] 15%

CCCC(F)C(=O)O (configuration not stated)
inactive: [1] 98.4% | [2] 98.2% | [3] 115% | [4] 106% | [5] 98.3% | [6] 107% | [7] 116% | [8] 100% | [9] 108% | [10] 97.7%

CCN(CC)CCOc1nc2ccccc2c2c1-c1ccc(OC)cc1C2=O
active: [1] -14.3% | [2] 6.78% | [4] 6.09% | [6] -37.9% | [7] -18.6% | [8] 1.77% | [9] -12.8%
inactive: [3] 25.8% | [5] 43.5% | [10] 47.1%

CC/C(=N\N=C(/CC)c1ccc(Br)cc1)c1ccc(Br)cc1
inactive: [1] 93.9% | [2] 116% | [3] 92.4% | [4] 93.7% | [5] 100% | [6] 79.5% | [8] 110% | [9] 105% | [10] 83%

COC(=O)c1ccc(=O)oc1
inactive: [1] 93.7% | [2] 104% | [3] 89.1% | [4] 102% | [5] 107% | [6] 112% | [7] 116% | [9] 97.1% | [10] 96.3%

CCN(CC)Cc1cc(Nc2ccnc3cc(Cl)ccc23)ccc1OC
inactive: [1] 72.2% | [2] 91.7% | [3] 109% | [4] 68.2% | [5] 102% | [6] 94.5% | [7] 93.6% | [9] 89.5% | [10] 102%

Cc1cc(Cl)nc(N(CCCNc2ccnc3cc(Cl)ccc23)Cc2cccs2)n1
inactive: [3] 31.8% | [4] 11% | [5] 46.3% | [7] 25.9% | [8] 48.6%
active: [1] -48.5% | [2] 7.5% | [6] 6.77% | [9] 0.179% | [10] -2.57%

CCN(CCCCCCN1CC(=O)N(CCCCCCN(CC)Cc2ccccc2OC)CC1=O)Cc1ccccc1OC
inactive: [1] 30.3% | [2] 86.7% | [3] 68.9% | [4] 77.1% | [5] 102% | [6] 61.1% | [7] 59.5% | [9] 70.9% | [10] 90.8%

CCN(CCCCCCCCCCN1CC(=O)N(CCCCCCCCCCN(CC)Cc2ccccc2OC)CC1=O)Cc1ccccc1OC
active: [1] -70.2% | [2] -77.1% | [3] 8.29% | [5] -38.5% | [6] -66.3% | [7] -62.6% | [9] -32.9% | [10] -66.5%
inactive: [4] 10.2%
